MEKK3 PB1 HTS: raises or lowers MEK5 binding to the human MEKK3 PB1 domain; Q99759; bead-based flow cytometry, Alexa488-MEK5 binding to MEKK3; actives lie on both sides; 0 = blocked by unlabeled MEK5, 100 = vehicle; binding response (% of control), % at 10 µM; hit rate 1.4% among 290,000; AID 1529;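 active = binding response more than 3 SD above or below the average of its plate-row segment, actives on both sides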;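 note: Alexa488 bead fluorescence after subtracting the streptavidin-only scavenger bead signal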
MEKK2 WT-MEK5: raises or lowers MEK5 binding to wildtype human MEKK2 PB1 domain; bead flow cytometry, Alexa488-MEK5 binding to MEKK2 WT; actives lie on both sides; hit rate 1.1% among 290,000; binding response (% of control), % at 10 µM; Q9Y2U5; AID 1531; in the data active = binding response below about 67% or above about 130%
VLA-4 inh: inhibition in a human VLA-4 binding assay | hit rate 0.2% among 330,000 | VLA-4 expressing cells, ligand binding flow cytometry | inhibition, % (about 7 µM as worked out from the volumes in the protocol) | P13612; in the data active = inhibition above about 50%
MEKK2 mut-MEK5: signal of MEK5 binding to mutant human MEKK2 PB1 domain; percent response, % at 10 µM; hit rate 0.35% among 290,000; bead flow cytometry, Alexa488-MEK5 binding to MEKK2 mutant; in the data active = percent response above about 24%, passing the limit was not always enough
MEKK2wt confirm: raises or lowers MEK5 binding to wildtype human MEKK2, retest; shares compounds with MEKK3 PB1 HTS; bead flow cytometry, Alexa488-MEK5 binding to MEKK2 WT; actives lie on both sides; binding response (% of control), % at 10 µM; hit rate 2.4% among 5,900; AID 1892; in the data active = binding response below about 16% or above about 210%; inactive = in between
MEKK2mut confirm: signal of MEK5 binding to mutant human MEKK2, retest; shares compounds with MEKK3 PB1 HTS; percent response, % at 10 µM; bead flow cytometry, Alexa488-MEK5 binding to MEKK2 mutant; AID 1893; hit rate 2% among 5,900; in the data active = percent response mostly above about 71%, no sharp cut-off; inactive = mostly below about 38%;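 note: higher means compound restores mutant binding toward wildtype level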
MEKK3 confirm: MEKK3-MEK5 PB1 inhibition, single concentration confirmation; binding response (% of control), % at 10 µM; shares compounds with MEKK3 PB1 HTS; hit rate 1.8% among 5,900; AID 1894; bead flow cytometry, Alexa488-MEK5 binding to MEKK3; hits give low values;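 active = binding response below 72% of control, or above a set upper limit, though filed actives all read lower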;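 note: 100% = DMSO only wells and 0% = binding blocked by excess unlabeled MEK5; lower values mean stronger disruption of MEK5 binding to MEKK3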
* marks the source's active call; other numbers are inactive results; i = inactive; . = no result shown; [ ] = remark or other dose. Sampled rows, rich in hits. Any-hit rate of the full collection: about 2.2%.

SMILES	MEKK3 PB1 HTS	MEKK2 WT-MEK5	VLA-4 inh	MEKK2 mut-MEK5	MEKK2wt confirm	MEKK2mut confirm	MEKK3 confirm
CCCCCc1cc(=O)oc2c(C(CCN3CCN(c4ccccc4)CC3)c3ccc(N(C)C)cc3)c(OC)cc(OC)c12 (configuration not stated)	107	123	.	14	.	.	.
O=c1c2cn(Cc3ccc(F)cc3)c3ccccc3c-2nn1Cc1ccc(F)cc1	99	98	.	-1	.	.	.
CC(C)(c1ccccc1)c1ccc(OCCCNCCO)cc1	108	145*	4	13	134	27	109
CC(C)[C@H](NC(=O)NCc1cccs1)C(=O)O	2.0*[inhibitor]	2.0*[inhibitor]	-6	-46	102	8	108
CCOC(=O)C(NC(=O)c1cccc(Cl)c1)(OCc1ccccc1)C(F)(F)F (configuration not stated)	98	93	11	-2	.	.	.
Cc1cc(-c2nn(-c3ccccc3F)cc2CN2CCC(O)CC2)c(C)s1	99	108	-16	2	.	.	.
O=C1NC(=O)C2C3c4ccccc4C(c4ccccc43)C12 (configuration not stated)	70*[inhibitor]	77	6	-38	99	-3	103
Cc1ccc(N(C)C(=O)C2CCCN2S(=O)(=O)c2ccc3c(c2)n(C)c(=O)c(=O)n3C)cc1 (configuration not stated)	57*[inhibitor]	71	4	-17	101	4	103
Cc1ccc2nc(C)cc(N/N=C/c3cccc(O)c3)c2c1	103	104	14	5	.	.	.
N#CCCN(C(=O)COC(=O)C1=NNC(=O)CC1)c1ccccc1	.	.	4	.	.	.	.
Cc1ccc2cccc(S(=O)(=O)NC3CCS(=O)(=O)C3)c2n1 (configuration not stated)	2.0*[inhibitor]	-1.0*[inhibitor]	-2	-26	107	9	110
COc1cc2c(cc1NC(=S)Nc1cccc(C(F)(F)F)c1)oc1ccccc12	102	153*	3	19	126	-7	101
CCOc1ccc(-c2nn[nH]n2)cc1	97	102	-11	1	.	.	.
NNC(=O)Cn1nc(-c2ccccc2)c2ccccc2c1=O	2.0*[inhibitor]	3.0*[inhibitor]	26	-51	105	4	105
CNC(=O)c1nn(-c2ccc(C)cc2)ccc1=O	118	122	-1	25*	97	-7	98
COc1cc(NC(=O)c2cc(C)no2)cc(OC)c1OC	102	104	37	3	.	.	.
Cc1cc(C)cc(N2C(N)=NC(N)=NC2c2ccccc2F)c1 (configuration not stated)	104	110	-2	15	.	.	.
Cc1c(CC(=O)N2C[C@H]3C[C@@H](C2)c2cccc(=O)n2C3)c(=O)oc2cc3occ(C(C)(C)C)c3cc12	100	99	4	-1	.	.	.
CC(=O)ONC(=Nc1ccccc1)c1nonc1N	47*[inhibitor]	52	7	-46	109	3	101
S=C(NCCN1CCOCC1)Nc1ccc(Br)cc1	145*	104	16	0	99	-7	100
CCCCCCCCO	.	.	9	.	.	.	.
c1ccc(CN2CCC(Nc3nc(-c4cccnc4)nc4ccccc34)CC2)cc1	102	144*	33	16	137	12	98
CN(C)S(=O)(=O)c1cccc(NC(=S)Nc2cc(Cl)cc(Cl)c2)c1	111	150*	-3	10	114	3	107
CNC(=S)N/N=C(\C)c1ccc(C(C)(C)C)cc1	101	110	25	22	.	.	.
CC1CN(Cc2cc(=O)[nH]c(C3CC3)n2)CC(C)O1 (configuration not stated)	2.0*[inhibitor]	3.0*[inhibitor]	-6	-16	106	5	103
SMILES	MEKK3 PB1 HTS	MEKK2 WT-MEK5	VLA-4 inh	MEKK2 mut-MEK5	MEKK2wt confirm	MEKK2mut confirm	MEKK3 confirm
O=C(CN1CCN(Cc2ccc(Cl)cc2)CC1)N/N=C/c1ccccc1F	68*[inhibitor]	57*[inhibitor]	-8	-30	103	0	96
Cc1c(C)n(Cc2ccccc2)c2ccc(C(=O)OCCCN(C)C)cc12	105	158*	16	-2	151	39	104
O=C(CSc1ccc(-c2cccs2)nn1)NCCc1ccccc1	110	105	4	4	.	.	.
O=C(c1cscn1)N1CCCC(N2CCN(c3ccc(F)cc3)CC2)C1 (configuration not stated)	104	104	-1	16	.	.	.
CN(C)CCCNc1ccc(-c2cc(Nc3cccc(Cl)c3)ncn2)cn1	93	159*	4	15	137	14	106
COc1ccccc1N1CCN(C(=O)c2cc3c(=O)n4cccc(C)c4nc3s2)CC1	99	90	3	-3	.	.	.
COc1ccccc1OCC(=O)N1CCN(c2ccccc2OC)CC1	103	102	7	3	.	.	.
CCOC(=O)c1c(NC(=O)COC(=O)CCOc2ccc(C)cc2)sc(C(=O)N(C)C)c1C	.	.	1	.	.	.	.
O=C1CC2(CCN(C(=O)COc3ccc(Cl)cc3)CC2)Oc2ccccc21	.	.	-27	.	.	.	.
CCOC(=O)c1c(C)oc2ccc(O)c(CN(C)C)c12	94	101	8	3	.	.	.
COCCNC(=O)CSc1nc(-c2ccc(OC)c(OC)c2)cc(C(F)(F)F)n1	79*[inhibitor]	87	13	-12	93	0	89
Cc1cc(F)ccc1S(=O)(=O)Nc1ccccc1C(=O)Nc1ccccc1-c1nc2ccccc2[nH]1	134*	122	6	1	109	0	99
Cn1c(CNC(=O)C(Cc2ccccc2)NC(=O)c2cccc(F)c2)cc(=O)n(C)c1=O (configuration not stated)	99	98	4	-3	.	.	.
CC(/C=N/n1c(-c2ccco2)n[nH]c1=S)=C\c1ccccc1	134*	104	-8	0	98	-2	102
OCCCCNCc1cc(Br)ccc1OCc1ccccc1F	103	148*	13	24	157	32	109
CCN(C(=O)CSc1nncn1-c1ccccc1)c1c(N)n(Cc2ccccc2)c(=O)[nH]c1=O	63*[inhibitor]	89	15	-2	102	-3	103
CCOC(=O)Cc1csc(NC(=O)Cc2ccc([N+](=O)[O-])cc2)n1	132*	102	3	1	125	10	111
CNc1c(NS(=O)(=O)c2cc(Cl)ccc2OC)c(=O)oc2ccccc12	105	105	4	0	.	.	.
CCCCC(=O)OCC(=O)c1cc(C)n(-c2c(C)n(C)n(-c3ccccc3)c2=O)c1C	65*[inhibitor]	83	7	-3	90	-10	89
CN(C)S(=O)(=O)c1ccc(N2CCCC2)c(C(=O)NC2CCC(O)CC2)c1 (configuration not stated)	.	.	5	.	.	.	.
C/C(=C\c1ccccc1)CN1CCC(C(=O)N2CCC(C)CC2)CC1	99	95	3	7	.	.	.
CN1CCN(c2ccc(Cl)cc2NC(=O)CCN2C(=O)c3ccccc3C2=O)CC1	108	171*	7	0	155	34	101
CCN(c1ccccc1C(=O)O)S(=O)(=O)c1cccc2nsnc12	101	98	25	1	.	.	.

Assay outcomes: PubChem BioAssay, NMMLSC
